# Experimental data: the supplement of paper PMC7411054
# Where a name gives a salt, the structure may show the parent alone.
# How the values were obtained:
# Conditions in all cases: treatment time: 24 h
# [1] = test system: HepG2-ACTB-RAB5A; assay: lowest phenotypically active concentration; higher = less potent
# How it was run: (§1)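 Fifteen gene-edited A549, HepG2 and WPMY1 reporter lines (BFP segmentation plus GFP and RFP/FusionRed markers) were treated at 0.3, 1, 3 or 9 µM for 24 h, four wells each, then imaged live. Live-cell features per well were normalised to DMSO control wells. Deviation required ≥3 of 4 wells beyond the 95th percentile of DMSO Euclidean distances, and reproducibility required median replicate Pearson correlation above the 95th percentile of non-replicates. Phenotypic activity needed both criteria.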
# [2] = test system: HepG2-CANX-COX4; assay: as above
# How it was run: as §1
# [3] = test system: HepG2-TP53BP1-CLTA; assay: as above
# How it was run: as §1
# [4] = test system: HepG2-TUBA1B-RELA; assay: as above
# How it was run: as §1
# [5] = test system: WPMY1-ACTB-RAB5A; assay: as above
# How it was run: as §1
# [6] = test system: WPMY1-CANX-COX4; assay: as above
# How it was run: as §1
# [7] = test system: WPMY1-GM130-SQSTM1; assay: as above
# How it was run: as §1
# [8] = test system: WPMY1-TP53BP1-CLTA; assay: as above
# How it was run: as §1
# [9] = test system: WPMY1-TUBA1B-RELA; assay: as above
# How it was run: as §1
# [10] = test system: WPMY1-ACTB-RAB5A; assay: phenotypically active (imaging signature differs from DMSO and reproducible) at any of 0.3-9 uM (binary (1 = active, 0 = inactive)); higher = active
# How it was run: as §1
SMILES,lowest phenotypically active concentration [1] [µM],lowest phenotypically active concentration [2] [µM],lowest phenotypically active concentration [3] [µM],lowest phenotypically active concentration [4] [µM],lowest phenotypically active concentration [5] [µM],lowest phenotypically active concentration [6] [µM],lowest phenotypically active concentration [7] [µM],lowest phenotypically active concentration [8] [µM],lowest phenotypically active concentration [9] [µM],phenotypically active [10]
COc1cc2c(cc1-c1c(C)noc1C)ncc1[nH]c(=O)n([C@H](C)c3ccccn3)c12 [I-BET 151 dihydrochloride],1,3,3,3,3,3,3,3,3,1 (active)
COc1ccc(S(=O)(=O)N(CCO)c2ccccc2CN(C)C/C=C/c2ccc(Cl)cc2)cc1,9,3,9,9,9,9,9,9,9,1 (active)
NC1(C(=O)N[C@@H](CCO)c2ccc(Cl)cc2)CCN(c2ncnc3[nH]ccc23)CC1,3,3,1,1,1,1,1,1,1,1 (active)
CN[C@H]1CC[C@@H](c2ccc(Cl)c(Cl)c2)c2ccccc21 [sertraline],3,9,3,3,3,3,3,3,3,1 (active)
CO[C@H]1C=CC=C(C)C(=O)NC2=CC(=O)C(NCCN(C)C)=C(C[C@@H](C)C[C@H](OC)[C@H](O)[C@@H](C)C=C(C)[C@@H]1OC(N)=O)C2=O [17-DMAG hydrochloride],≤ 0.3,≤ 0.3,≤ 0.3,≤ 0.3,≤ 0.3,≤ 0.3,≤ 0.3,≤ 0.3,≤ 0.3,1 (active)
O=C(CCCCCCC(=O)Nc1cccnc1)NO [Pyroxamide],3,3,3,3,9,3,3,3,3,1 (active)
CNC(=O)Nc1ccc(-c2nc(N3CC4CCC(C3)O4)c3cnn(C4CCC5(CC4)OCCO5)c3n2)cc1,≤ 0.3,≤ 0.3,≤ 0.3,≤ 0.3,≤ 0.3,≤ 0.3,≤ 0.3,≤ 0.3,≤ 0.3,1 (active)
CCC1(O)CC2CN(CCc3c([nH]c4ccccc34)C(C(=O)OC)(c3cc4c(cc3OC)N(C)C3C(O)(C(=O)OC)C(OC(C)=O)C5(CC)C=CCN6CCC43C65)C2)C1 (stereo not given) [Vinblastine sulfate],≤ 0.3,≤ 0.3,1,≤ 0.3,≤ 0.3,≤ 0.3,≤ 0.3,≤ 0.3,≤ 0.3,1 (active)
COc1ccc2cc1Oc1ccc(cc1)C[C@H]1c3cc(c(OC)cc3CCN1C)Oc1c(OC)c(OC)cc3c1[C@H](C2)N(C)CC3 [Tetrandrine],1,3,1,≤ 0.3,1,1,≤ 0.3,3,1,1 (active)
COc1ccc(C[C@H](N)C(=O)N[C@H]2[C@@H](O)[C@H](n3cnc4c(N(C)C)ncnc43)O[C@@H]2CO)cc1 [Puromycin dihydrochloride],≤ 0.3,≤ 0.3,≤ 0.3,≤ 0.3,≤ 0.3,1,≤ 0.3,1,1,1 (active)
Cc1noc(C)c1-c1cc(O)cc(C(O)c2ccccc2)c1 (stereo not given),3,3,3,3,3,3,1,3,3,1 (active)
Nc1ncnc2c1c(-c1cnc3[nH]ccc3c1)nn2C1CCCC1,1,≤ 0.3,≤ 0.3,≤ 0.3,1,1,1,≤ 0.3,1,1 (active)
Cc1c[nH]c2nccc(Oc3c(F)cc(Nc4cc(Cl)nc(N)n4)cc3F)c12,≤ 0.3,≤ 0.3,≤ 0.3,≤ 0.3,≤ 0.3,≤ 0.3,≤ 0.3,1,≤ 0.3,1 (active)
CC(=O)Nc1ccc(C(=O)Nc2ccccc2N)cc1,3,1,1,3,3,3,3,3,9,1 (active)
Clc1ccc(N/N=C(\c2ccccc2)c2ccccn2)nc1,≤ 0.3,≤ 0.3,≤ 0.3,≤ 0.3,1,1,1,1,1,1 (active)
C[C@@H](CN1CCC(n2c(=O)[nH]c3cc(Cl)ccc32)CC1)NC(=O)c1ccc2ccccc2c1,9,9,9,3,9,9,9,9,9,1 (active)
Cc1cc(C)cc(C(=O)NOCCCCCC(=O)NO)c1,≤ 0.3,≤ 0.3,1,≤ 0.3,1,≤ 0.3,≤ 0.3,≤ 0.3,≤ 0.3,1 (active)
COCc1c(C(C)C)nc(C(C)C)c(/C=C/[C@@H](O)C[C@@H](O)CC(=O)O)c1-c1ccc(F)cc1 [cerivastatin],≤ 0.3,≤ 0.3,≤ 0.3,≤ 0.3,≤ 0.3,≤ 0.3,≤ 0.3,≤ 0.3,≤ 0.3,1 (active)

SMILES,lowest phenotypically active concentration [1] [µM],lowest phenotypically active concentration [2] [µM],lowest phenotypically active concentration [3] [µM],lowest phenotypically active concentration [4] [µM],lowest phenotypically active concentration [5] [µM],lowest phenotypically active concentration [6] [µM],lowest phenotypically active concentration [7] [µM],lowest phenotypically active concentration [8] [µM],lowest phenotypically active concentration [9] [µM],phenotypically active [10]
Cc1ncc(-c2ccnc(Nc3ccc(S(C)(=O)=O)cc3)n2)n1C(C)C,≤ 0.3,≤ 0.3,≤ 0.3,≤ 0.3,≤ 0.3,≤ 0.3,≤ 0.3,≤ 0.3,≤ 0.3,1 (active)
Cc1c(CN2CCN(C(=O)[C@H](C)O)CC2)sc2c(N3CCOCC3)nc(-c3cnc(N)nc3)nc12,≤ 0.3,≤ 0.3,1,≤ 0.3,≤ 0.3,≤ 0.3,≤ 0.3,≤ 0.3,≤ 0.3,1 (active)
O=C(CCCCCN1C(=O)c2cccc3cccc(c23)C1=O)NO [Scriptaid],≤ 0.3,1,≤ 0.3,≤ 0.3,1,1,1,1,1,1 (active)
O=C1Cc2c([nH]c3ccc(Br)cc23)-c2ccccc2N1 [Kenpaullone],3,1,3,1,1,1,1,1,3,1 (active)
Cc1ccc(/C(=C/CN2CCCC2)c2cccc(/C=C/C(=O)O)n2)cc1 [acrivastine],3,9,9,1,1,1,1,9,1,1 (active)
O=C1NCCN1CCN1CCC(c2cn(-c3ccc(F)cc3)c3ccc(Cl)cc23)CC1 [sertindole],9,9,3,3,9,3,9,9,3,1 (active)
COc1cc2c(Nc3ccc(Br)cc3F)ncnc2cc1OCC1CCN(C)CC1 [vandetanib],3,3,3,1,3,3,3,9,3,1 (active)
O=C(Nc1cccc(Cl)c1)Nc1ncc(CCNc2ncnc3ccsc23)s1 [SNS 314 mesylate],≤ 0.3,≤ 0.3,≤ 0.3,≤ 0.3,≤ 0.3,≤ 0.3,≤ 0.3,≤ 0.3,≤ 0.3,1 (active)
O=C(OC12CC3CC(CC(C3)C1)C2)c1ccc(NCc2cc(O)ccc2O)cc1 [Adaphostin],1,3,3,3,1,1,1,3,1,1 (active)
O=C(c1cccc(Cl)c1F)N1CCN(Cc2cccc(Nc3nccs3)n2)CC1,≤ 0.3,≤ 0.3,≤ 0.3,≤ 0.3,1,9,3,≤ 0.3,1,1 (active)
N#Cc1c(C2CCNCC2)cc(-c2c(O)cccc2OCC2CC2)nc1N,9,9,9,9,3,3,9,9,9,1 (active)
COc1ccccc1-c1c[nH]c2ncc(-c3cncc(C(=O)N(C)C)c3)cc12,≤ 0.3,≤ 0.3,≤ 0.3,≤ 0.3,≤ 0.3,≤ 0.3,≤ 0.3,≤ 0.3,3,1 (active)
COc1cc(C(=O)N2CCC(N3CCN(C)CC3)CC2)ccc1Nc1ncc2c(n1)N(C)c1ccccc1C(=O)N2C,1,1,3,1,3,3,1,3,1,1 (active)
Cc1cnc(NC(=O)Nc2cc(Br)c(C)cc2OC[C@@H]2CNCCO2)cn1,3,9,1,1,≤ 0.3,1,3,1,1,1 (active)
Cc1cc(Nc2nc(N[C@@H](C)c3ncc(F)cn3)ncc2Cl)n[nH]1,1,3,≤ 0.3,1,3,9,9,3,3,1 (active)
O=C(Cc1ccc(-c2ccc(OCCN3CCOCC3)cc2)cn1)NCc1ccccc1,≤ 0.3,≤ 0.3,≤ 0.3,≤ 0.3,≤ 0.3,≤ 0.3,≤ 0.3,≤ 0.3,≤ 0.3,1 (active)
CC(C)n1nc(-c2cc3cc(O)ccc3[nH]2)c2c(N)ncnc21,1,≤ 0.3,3,1,1,1,1,1,3,1 (active)
CC(C)NCCCn1c(Sc2cc3c(cc2I)OCO3)nc2c(N)ncnc21,≤ 0.3,≤ 0.3,≤ 0.3,≤ 0.3,≤ 0.3,≤ 0.3,≤ 0.3,≤ 0.3,≤ 0.3,1 (active)
